The source made the active and inactive calls. A call without a number means that no potency is given here. Calls come from the whole dose curve.

The values that follow come from PubChem BioAssay (Tox21).

Sequence of Gonadotropin-releasing hormone receptor (Homo sapiens) (P30968 whole entry, looked up): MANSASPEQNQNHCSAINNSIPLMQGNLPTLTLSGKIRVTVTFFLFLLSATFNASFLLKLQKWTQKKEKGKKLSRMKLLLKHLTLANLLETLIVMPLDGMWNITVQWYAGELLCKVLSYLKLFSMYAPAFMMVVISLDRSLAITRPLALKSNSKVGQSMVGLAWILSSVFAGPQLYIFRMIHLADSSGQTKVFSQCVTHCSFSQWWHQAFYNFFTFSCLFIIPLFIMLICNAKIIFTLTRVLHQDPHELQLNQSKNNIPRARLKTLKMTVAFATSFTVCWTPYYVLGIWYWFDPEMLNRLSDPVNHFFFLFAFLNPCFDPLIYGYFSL

The test addresses Gonadotropin-releasing hormone receptor (Homo sapiens) (UniProt P30968). As to the kind of experiment: Human gonadotropin-releasing hormone receptor (GnRHR) small molecule agonists, calcium flux assay in GnRHR-HEK293 cells (AID 1920063). Note: nearly all actives have a fitted effect of over 35% in size. The following applies: calcium flux fluorescence, agonist mode; series mostly up to 57.6 µM. From the text: National Center for Advancing Translational Sciences [NCATS]
Division of Preclinical Innovation [DPI]
U.S. Environmental Protection Agency [EPA]
National Institutes of Environmental Health Sciences [NIEHS]
National Toxicology Program [NTP]
U.S. Food and Drug Administration [FDA]
Gonadotropin-releasing hormone receptor (GnRHR) is a G-protein-coupled receptor (GPCR) and acts (through phospholipase C) to increase intracellular inositol trisphosphate and then release intracellular calcium stores. Cell-based GnRHR-Hek293 calcium influx assay is using HEK293 cells that have been genetically engineered to express the human GnRHR, which activity can be measured by calcium signaling. A compound/drug can activate (agonist) GnRHR that can be monitored by levels of intracellular calcium.
GnRHR-HEK293 cells developed by Codex Corp contain human GnRHR reporter gene, which was stably integrated into HEK 293 cells. The compound activation can be detected by fluorescence intensity via calcium flux assay. This cell line has been used to screen the Tox21 10K compound library to identify GnRHR agonists.
GnRHR-Hek293 cells were dispensed at 1500cells/4uL/well in 1536-well black wall/clear bottom plates using a multidrop dispenser. After the assay plates were incubated at a 37 C/5% CO2 incubator for 18 hours, 4 uL of Calcium Dye Solution was added to each well. The plates were incubated at 37 C for 1 hour. For agonist mode, 23 nL of compounds dissolved in DMSO, positive controls or DMSO only was transferred to the assay plate by a pin tool station. The fluorescence intensity in the plates was measured using FDSS 7000EX kinetic plate reader with a filter set of Ex/Em=480/540 for 3 min at 1 sec intervals. Each test compound was measured at 15 concentrations and in triplicates.
Take `Clc1ccc(C(c2ccccc2Cl)C(Cl)(Cl)Cl)cc1` (stereo not given): the Potency entry is “inactive”.

For `Clc1ccc(C(Cl)(Cl)Cl)cn1`, the Potency result was “inactive”.

As to `C=CCc1cc(OC)c2c(c1)OCO2`, the Potency result was “inactive”.

With `CC(Cl)C(=O)O` (stereo not given), the Potency result is “inactive”.

Regarding `C=C(C)C#N`, the Potency result is “inactive”.

On to `NC(=S)Nc1ccccc1`, for which the Potency entry was “inactive”.

`CCCCOC(=O)CCC(=O)OCCCC`: the Potency result is “inactive”.

For `CC(C)N(C(=O)CCl)c1ccccc1`, the Potency result is “inactive”.

Take `ClCc1ccccc1`: the Potency entry was “inactive”.

With `Sc1ccccc1Cl`, the Potency result is “inactive”.

In the case of `CNC(=O)NC(O)C(Cl)(Cl)Cl` (stereo not given), the Potency entry is “inactive”.

Take `ClCCN1CCCC1`: the Potency result was “inactive”.

Consider `CCN(CC)CCO`, for which the Potency entry is “inactive”.

For `CCN(CC)C(=O)/C(Cl)=C(\C)OP(=O)(OC)OC`, the Potency entry is “inactive”.

For the compound `Cc1cc(-c2cc(C)c(N)c(C)c2)cc(C)c1N`, the Potency result was “inactive”.

Consider `CCCCN(CC)C(=O)SCCC`, for which the Potency entry is “inactive”.

For the compound `Cc1ccc(C(=O)Cl)cc1`, the Potency result was “inactive”.

With `OCC1CO1` (stereo not given), the Potency entry was “inactive”.

As for `Cc1ncc(CNC(=O)N(CCCl)N=O)c(N)n1`, the Potency result is “inactive”.

Take `C=CC(=O)OCCO`: the Potency result was “inactive”.

As for `c1ccc(OP(Oc2ccccc2)Oc2ccccc2)cc1`, the Potency result was “inactive”.

With `Cc1cccc(C#N)c1`, the Potency entry is “inactive”.

On to `CC(=NC#N)N(C)Cc1ccc(Cl)nc1`, for which the Potency result was “inactive”.

Regarding `CC[n+]1ccccc1`, the Potency result was “inactive”.

On to `NC(=O)OCCCc1ccccc1`, for which the Potency entry is “inactive”.

As for `CN(N=O)C(N)=O`, the Potency result is “inactive”.

On to `Cn1c(N)nc2c3cccnc3ccc21`, for which the Potency result was “inactive”.

Consider `N#Cc1ccc(O)cc1`, for which the Potency entry was “inactive”.

For `C=CCBr`, the Potency entry was “inactive”.

In the case of `CC1(C)[C@H](C(=O)O[C@H](C#N)c2cccc(Oc3ccccc3)c2)[C@@H]1C=C(Br)Br`, the Potency result is “inactive”.

Take `O=C(O)Cc1ccccc1`: the Potency entry is “inactive”.

Consider `O=c1[nH]c2ccccc2c(=O)o1`, for which the Potency entry is “inactive”.

Turning to `O=C/C=C/c1ccccc1`, the Potency entry was “inactive”.

Take `CC(C)=CCN1CC[C@@]2(C)c3cc(O)ccc3C[C@@H]1[C@@H]2C`: the Potency entry was “inactive”.

For the compound `CCCC1COC(Cn2cncn2)(c2ccc(Cl)cc2Cl)O1` (stereo not given), the Potency result is “inactive”.

Take `CC(C)CCCCCOC(=O)c1ccccc1C(=O)OCCCCCC(C)C`: the Potency result is “inactive”.

Regarding `O=C(NCc1cccnc1)Nc1ccc([N+](=O)[O-])cc1`, the Potency result was “inactive”.

Turning to `CN(C)CCc1c[nH]c2cccc(OP(=O)(O)O)c12`, the Potency entry was “inactive”.

For the compound `CCCCOC(=O)COC(=O)c1ccccc1C(=O)OCCCC`, the Potency entry is “inactive”.

Take `Cc1cnc[nH]1`: the Potency entry was “inactive”.
